The target in assay [1] is 3',5'-cyclic-AMP phosphodiesterase 4B (Homo sapiens) (UniProt Q07343). The assay is described as follows: qHTS Assay for Inhibitors of PDE-IV (AID 607; active = well fitted activation curve with a large enough effect in the main read-out, with a control signal flat, not every such curve was filed as active). The method, boiled down:
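ACTOne HEK293 cells carry a modified cAMP-gated CNG channel and express endogenous PDE4; plated 1000 cells/well, compounds up to 22.9 uM final. Membrane-potential dye fluorescence (ex 535/em 590) was read; parental cells received 10 uM forskolin + 100 uM RO 20-1724.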

Assay [2] deals with Cytochrome P450 3A4 (Homo sapiens) (UniProt P08684). The assay is described as follows: qHTS Assay for Activators of Cytochrome P450 3A4 (AID 885). Also: nearly all actives have a fitted effect of over 65% in size. In outline: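 20nM CYP3A4 + 25uM Luciferin-PPXE (=KM), 200mM KPO4; cpd 10 min RT; NADPH regen, 60 min RT; stop w/ detection buffer, 20 min; luminescence. Normalized to 57 uM ketoconazole.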
Sequence of Cytochrome P450 3A4 (Homo sapiens) (P08684 whole entry, looked up): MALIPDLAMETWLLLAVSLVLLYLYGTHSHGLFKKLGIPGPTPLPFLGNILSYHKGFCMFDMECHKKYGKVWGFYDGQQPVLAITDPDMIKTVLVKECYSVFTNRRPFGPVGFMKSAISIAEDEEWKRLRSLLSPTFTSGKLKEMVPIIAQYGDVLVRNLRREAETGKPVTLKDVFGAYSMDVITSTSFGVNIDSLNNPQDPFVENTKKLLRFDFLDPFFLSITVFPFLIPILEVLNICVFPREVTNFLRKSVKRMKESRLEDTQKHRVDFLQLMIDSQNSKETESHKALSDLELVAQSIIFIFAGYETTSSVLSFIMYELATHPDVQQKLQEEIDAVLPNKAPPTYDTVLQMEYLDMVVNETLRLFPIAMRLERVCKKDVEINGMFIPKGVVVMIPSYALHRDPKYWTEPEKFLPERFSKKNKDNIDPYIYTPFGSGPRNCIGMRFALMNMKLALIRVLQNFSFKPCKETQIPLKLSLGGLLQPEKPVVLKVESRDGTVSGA
In assay [3] the target is Cytochrome P450 2D6 (Homo sapiens) (UniProt P10635). The assay is described as follows: qHTS Assay for Inhibitors and Substrates of Cytochrome P450 2D6 (AID 891). Also: potency is read from the fitted curve at half-maximal effect; nearly all actives have a fitted effect of over 60% in size. The method, boiled down: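 Human CYP2D6 (5 nM) with 30 uM Luciferin-ME EGE (at Km) in 100 mM KPO4, compound preincubated 10 min, then NADPH regeneration system for 60 min at room temperature. Luciferin read by luminescence; normalized to 1.43 uM quinidine.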
Sequence of Cytochrome P450 2D6 (Homo sapiens) (P10635 whole entry, looked up): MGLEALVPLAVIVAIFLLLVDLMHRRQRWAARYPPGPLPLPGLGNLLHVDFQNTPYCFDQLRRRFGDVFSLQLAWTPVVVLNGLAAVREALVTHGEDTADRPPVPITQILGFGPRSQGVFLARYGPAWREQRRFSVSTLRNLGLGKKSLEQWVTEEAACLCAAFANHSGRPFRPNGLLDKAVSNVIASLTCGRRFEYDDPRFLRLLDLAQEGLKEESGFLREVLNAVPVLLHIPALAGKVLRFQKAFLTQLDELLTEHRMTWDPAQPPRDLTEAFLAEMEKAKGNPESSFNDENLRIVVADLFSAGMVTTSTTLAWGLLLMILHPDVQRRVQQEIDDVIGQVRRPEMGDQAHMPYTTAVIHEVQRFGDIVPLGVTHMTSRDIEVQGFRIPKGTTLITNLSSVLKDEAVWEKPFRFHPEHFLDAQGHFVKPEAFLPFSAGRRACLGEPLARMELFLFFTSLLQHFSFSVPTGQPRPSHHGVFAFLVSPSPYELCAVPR

Assay [4] is described as follows: qHTS Assay for Identification of Small Molecule Antagonists for NFkB Signaling Pathway (AID 895; active = well fitted inhibition curve with a large enough effect in the signal ratio, with a control signal flat, not every such curve was filed as active; the % refers to the signal ratio; also: potency is read from the fitted curve at half-maximal effect). The method, boiled down:
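NFkB-bla ME-180 cervical carcinoma cells with beta-lactamase reporter under NFkB response element; compounds added, then TNF alpha at 10 pM final (EC50), 5 h at 37 C. LiveBLAzer substrate 2 h, room temperature; emission 460/530 nm at 405 nm excitation.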

The nature of assay [5]: Cellular Toxicity (caspase-3) HepG2 (AID 654).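 Also: cells exposed to compound for 16 hours before reading.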 In outline: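 HepG2 cells (1500/well) in complete medium were treated with compounds for 16 hr at 37 °C. Caspase-3/7 activity was then read as luminescence from peptide-aminoluciferin cleavage. AC50 came from Hill fits, normalized to DMSO and 100 uM tamoxifen.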
A short description of assay [6]: Cellular Toxicity (caspase-3) HUV-EC-C (AID 656). In outline: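 Luminescent Caspase-Glo 3/7 readout after 16 h, 37 °C compound exposure of HUV-EC-C endothelial cells, 1000 per well, complete medium. AC50 derived by Hill fitting, with DMSO as baseline and 100 uM tamoxifen as full activation.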
Assay [7] is described as follows: Cellular Toxicity (caspase-3) SHSY5Y (AID 657). In outline:
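Luminescent Caspase-Glo 3/7 read-out, 1 hr room temperature, follows 16 hours of compound treatment of SH-SY5Y cells at 37 °C. Normalization: DMSO basal, 10 uM staurosporine as 100%; AC50 values from Hill-equation concentration-response fits.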

A short description of assay [8]: Cellular Toxicity (caspase-3) BJ (AID 658). In outline:
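Luminescent aminoluciferin-substrate cleavage reports caspase 3/7 activity in normal human BJ fibroblasts after 16 hr compound exposure at 37 °C. Normalized to DMSO (basal) and 10 uM staurosporine (100%); AC50 from Hill fit of concentration-response.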

Assay [9] in a line: Cellular Toxicity (caspase-3) MRC-5 (AID 659). The note with it: Potency: caspase-3 activation. In outline: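 Luminescence from caspase-cleaved aminoluciferin substrate (Caspase-Glo 3/7, 1 hr RT) reports caspase 3/7 activity in MRC-5 lung fibroblasts after 16 hr compound exposure. Normalized to DMSO basal and 10 uM staurosporine as 100%; AC50 from Hill fits.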
Assay [10] can be described thus: Cellular Toxicity (caspase-3) Mesangial (AID 660).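 Also: cells exposed to compound for 16 h before the caspase read.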 In outline: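 Human renal glomerular mesangial cells (1000/well) were treated with compounds for 16 h at 37 °C in complete medium, then caspase 3/7 activity was read by Caspase-Glo luminescence. Data were normalized to DMSO and 100 uM tamoxifen; AC50 from Hill fits.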
The nature of assay [11]: Cellular Toxicity (caspase-3) SK-N-SH (AID 661). The method, boiled down:
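SK-N-SH human neuroblastoma cells (1500/well) were treated with compounds for 16 hr at 37 °C in complete medium; caspase 3/7 activity was read by Caspase-Glo luminescence. AC50 came from Hill fits of data normalized to DMSO and 10 uM staurosporine.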

The nature of assay [12]: Cellular Toxicity (caspase-3) H-4-II-E (AID 663).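 Also: cells exposed to compound for 16 hr before readout.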 The method, boiled down:
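Luminescence from caspase-cleaved aminoluciferin substrate, read 20 min after reagent addition, reports caspase 3/7 activation in rat H-4-II-E cells after 16 hr compound exposure. Normalized to DMSO (basal) and 100 uM tamoxifen (100%); AC50 from Hill fits.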

A short description of assay [13]: Cellular Toxicity (caspase-3) Hek293 (AID 664).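 Also: cells exposed to compound for 16 h at 37 °C before readout.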 In outline: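 HEK293 cells were exposed to compounds in complete medium for 16 hr at 37 °C, then caspase-3/7 activity was read by Caspase-Glo 3/7 luminescence after 20 min at room temperature. Data normalized to DMSO and 100 uM tamoxifen; AC50 from Hill fits.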
Assay [14] can be described thus: Cellular Toxicity (caspase-3) N2a (AID 665).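 Also: compound exposure lasted 16 h at 37 °C before readout.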 The method, boiled down:
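Mouse N2a neuroblastoma cells (1500/well) were treated with compounds for 16 h at 37 °C, then caspase-3/7 activity was read by Caspase-Glo luminescence after 1 h at room temperature. Data were normalized to DMSO and 10 uM staurosporine; AC50 from Hill fits.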

Assay [15] is described as follows: Cellular Toxicity (caspase-3) NIH 3T3 (AID 666). The method, boiled down:
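Mouse NIH 3T3 fibroblasts (1000 cells/well) were treated with compound for 16 hr at 37°C in complete medium; caspase-3/7 activity was read by Caspase-Glo luminescence. Normalized to DMSO and 100 uM tamoxifen; AC50 from Hill fits.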

A short description of assay [16]: Cellular Toxicity (caspase-3) Renal Proximal Tubule (AID 667).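 Also: cells exposed to compound for 16 hours at 37 °C before detection.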 In outline: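 Caspase 3/7 activation measured by luminescent aminoluciferin release in primary rat proximal tubule cells after 16 hr compound exposure at 37 °C. AC50 from Hill-fitted concentration-response, scaled between DMSO and 10 uM staurosporine.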
Assay [17] in a line: Confirmation and Secondary Assay for Modulators of Hemoglobin Beta Chain Splicing at IVS2 654 locus (AID 910).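 Also: per-well total GFP intensity by laser scanning cytometry after 2-day treatment.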 In outline: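 HeLa cells stably carrying EGFP interrupted by mutant beta-globin IVS2-654 intron (CMV-driven) were treated with compound for 2 days at 37C; corrected splicing was scored as total peak GFP intensity per well (488 nm excitation, 500-520 nm emission).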

In assay [18] the target is Cytochrome P450 2C19 (Homo sapiens) (UniProt P33261). Briefly: qHTS Assay for Inhibitors and Substrates of Cytochrome P450 2C19 (AID 899). Also: nearly all actives have a fitted effect of over 60% in size. The method, boiled down:
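In 50mM KPO4, the reaction held 5nM enzyme and KM-level (10uM) Luciferin-H EGE; it ran 60 min at 37C after NADPH regeneration and a 10 min compound preincubation. Luminescence values were scaled to 57uM ketoconazole as complete inhibition.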

Assay [19] has as its target Cytochrome P450 3A4 (Homo sapiens) (UniProt P08684). The assay is described as follows: qHTS Assay for Inhibitors and Substrates of Cytochrome P450 3A4 (AID 884). Also: series mostly up to about 57 µM; nearly all actives have a fitted effect of over 50% in size. The method, boiled down: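 20 nM human CYP3A4 with 25 uM Luciferin-PPXE (at KM) in 200 mM KPO4, preincubated 10 min with compound; NADPH regeneration started a 60 min RT reaction. Luciferin detected by luminescence, normalized to 57 uM ketoconazole as full inhibition.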

Unmarked numbers belong to inactive results. Records with an inconclusive call do not appear. Calls of active or inactive are those of the source. Unless noted, calls follow the shape of the dose curve; as a rule, active = well fitted curve in the direction sought with a large enough effect; inconclusive = small, poorly fitted or top-dose-only effect, or another doubt; inactive = no such curve, though single readings can be large; an effect the other way counts as inactive or inconclusive.

Sequence of 3',5'-cyclic-AMP phosphodiesterase 4B (Homo sapiens) (Q07343 whole entry, looked up): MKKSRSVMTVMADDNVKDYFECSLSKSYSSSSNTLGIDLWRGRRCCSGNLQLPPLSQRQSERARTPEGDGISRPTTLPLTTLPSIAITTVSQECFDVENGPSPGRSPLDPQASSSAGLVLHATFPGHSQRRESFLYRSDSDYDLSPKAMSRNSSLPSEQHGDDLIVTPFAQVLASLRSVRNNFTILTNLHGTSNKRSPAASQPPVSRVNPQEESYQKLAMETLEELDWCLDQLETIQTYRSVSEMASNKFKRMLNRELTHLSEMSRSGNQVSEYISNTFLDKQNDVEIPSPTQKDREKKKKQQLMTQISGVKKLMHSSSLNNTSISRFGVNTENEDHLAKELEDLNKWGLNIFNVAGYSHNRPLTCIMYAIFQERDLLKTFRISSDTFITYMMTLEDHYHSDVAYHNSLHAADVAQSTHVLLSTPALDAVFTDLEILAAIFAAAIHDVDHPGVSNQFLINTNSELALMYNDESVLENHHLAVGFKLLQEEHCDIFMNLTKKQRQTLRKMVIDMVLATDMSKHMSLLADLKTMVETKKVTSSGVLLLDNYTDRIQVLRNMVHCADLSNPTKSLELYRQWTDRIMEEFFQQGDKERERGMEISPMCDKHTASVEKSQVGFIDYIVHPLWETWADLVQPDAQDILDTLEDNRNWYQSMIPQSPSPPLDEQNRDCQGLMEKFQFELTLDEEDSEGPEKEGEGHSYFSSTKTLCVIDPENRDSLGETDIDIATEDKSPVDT
Sequence of Cytochrome P450 2C19 (Homo sapiens) (P33261 whole entry, looked up): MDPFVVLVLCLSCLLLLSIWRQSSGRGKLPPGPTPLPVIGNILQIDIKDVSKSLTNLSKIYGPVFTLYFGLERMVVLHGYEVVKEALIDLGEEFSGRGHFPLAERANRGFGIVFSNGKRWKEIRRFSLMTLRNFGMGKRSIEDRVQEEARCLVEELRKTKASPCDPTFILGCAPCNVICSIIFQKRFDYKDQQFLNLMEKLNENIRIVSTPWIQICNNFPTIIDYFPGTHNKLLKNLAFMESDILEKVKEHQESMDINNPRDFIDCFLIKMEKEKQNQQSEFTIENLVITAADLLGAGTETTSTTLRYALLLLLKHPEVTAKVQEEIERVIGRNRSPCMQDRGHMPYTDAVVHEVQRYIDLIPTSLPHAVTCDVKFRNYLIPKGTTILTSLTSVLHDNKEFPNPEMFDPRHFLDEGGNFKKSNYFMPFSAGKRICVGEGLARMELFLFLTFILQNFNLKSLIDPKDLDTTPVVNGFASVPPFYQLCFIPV

In the case of `CNCCCC1c2ccccc2C=Cc2ccccc21`, the molecule was classed as inactive in [1] and in [2]. For the same molecule, the Potency in assay [3] is 3980 nM (active); in [4] it was 8910 nM (active).
Turning to `NCCNCCNCCN`, the Potency result in assay [5] and in assay [9] was “inactive” in each case. The call in [6], in [7], in [8], in [10], in assay [11] and in assay [12] was inactive. In addition, the molecule was classed as inactive in assay [13], in [14], in [15] and in [16].
As for `Oc1cccc(O)c1`, the Potency result in assay [5] and in [9] was “inactive” throughout. In addition, the result in assay [6], in assay [7], in assay [8], in assay [10], in assay [11] and in assay [12] was inactive. Also, the outcome in assay [13], in [14], in assay [15], in assay [16], in [2] and in assay [17] was inactive.
Turning to `CCCCN1CCCC[C@H]1C(=O)Nc1c(C)cccc1C`, the result in assay [1] and in [2] was inactive. Moreover, the Potency in assay [3] was 501 nM (active).
As to `CC1=C(CC(=O)O)c2cc(F)ccc2/C1=C\c1ccc(S(C)(=O)=O)cc1`, the call in [1] and in [2] was inactive. The Potency result in assay [18] was “inactive”.
On to `Cn1cc[nH]c1=S`, for which the molecule was called inactive in assay [1] and in [17].
Regarding `NC(=O)N/N=C/c1ccc([N+](=O)[O-])o1`, the Potency entry in [5] and in assay [9] was “inactive” throughout. The call in assay [6], in assay [7], in [8], in assay [10], in [11] and in assay [12] was inactive. Further, the molecule was classed as inactive in assay [13], in assay [14], in assay [15], in [16] and in [17].
`COc1ccc(Cl)cc1C(=O)NCCc1ccc(S(=O)(=O)NC(=O)NC2CCCCC2)cc1`: the molecule was classed as inactive in assay [1] and in assay [17].
Take `CC1(C)[C@@H]2CC[C@@]1(C)C(=O)C2`: the Potency entry in [5], in assay [9] and in assay [19] was “inactive” throughout. In addition, the molecule was classed as inactive in [6], in assay [7], in assay [8], in [10], in assay [11] and in [12]. Moreover, the molecule was called inactive in assay [13], in assay [14], in assay [15] and in [16].
Consider `COc1ccccc1O`, for which the Potency entry in assay [5], in assay [9] and in assay [19] was “inactive” throughout. Also, the outcome in [6], in [7], in [8], in [10], in [11] and in assay [12] was inactive. Moreover, the outcome in assay [13], in assay [14], in [15] and in assay [16] was inactive.
Consider `CC1=C(CC(=O)O)c2cc(F)ccc2/C1=C\c1ccc(S(C)=O)cc1` (stereo not given), for which the molecule was called inactive in assay [1] and in [17].
Regarding `CC(=O)OCC(=O)[C@@]1(O)CC[C@H]2[C@@H]3CCC4=CC(=O)CC[C@]4(C)[C@H]3C(=O)C[C@@]21C`, in [19], the Potency result is “inactive”.
Consider `O=C(Oc1ccccc1C(=O)O)c1ccccc1O`, for which the Potency result in [19] is “inactive”. In addition, the molecule was called inactive in assay [17].
As to `CC(CN(C)C)CN1c2ccccc2CCc2ccccc21` (stereo not given), the result in [2] and in [17] was inactive.
With `NCC(=O)CCC(=O)O`, the Potency entry in assay [19] was “inactive”. The call in assay [17] was inactive.
For the molecule `OC[C@H]1O[C@@H](O[C@@H]2[C@@H](CO)O[C@](O)(CO)[C@H]2O)[C@H](O)[C@@H](O)[C@H]1O`, the Potency entry in assay [19] is “inactive”.
With `CN1CCOC(c2ccccc2)c2ccccc2C1` (stereo not given), the molecule was classed as inactive in assay [17].
Consider `CCCCN(CCCC)CCCOC(=O)c1ccc(N)cc1`, for which the molecule was called inactive in assay [2] and in assay [17]. Further, the Potency in [3] was 6.3 nM (active).
Take `OCC(O)CN1CCN(c2ccccc2)CC1` (stereo not given): the Potency result in [19] was “inactive”. Further, in [17], the molecule was called inactive.

These data come from PubChem BioAssay (NCATS).
